Active and inactive are the calls of the source.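 Rule for the calls, unless noted: active = inhibition at or above 50% at 10 µM; inactive = inhibition below 50%.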
What was measured:
[1] = inhibitors of TNFa-induced NFkB p65 translocation, primary screen, imaging, HUVEC, MLSMR starter and 10KST1 sets (AID 438;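 active = inhibition above 20% together with a positive visual image hit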;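 note: compound added about 3h40 before a 20 min TNFalpha stimulation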;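 for inhibition: signal is the nuclear over cytoplasmic p65 intensity ratio per well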); conditions: HUVEC TNFa-induced p65 nuclear translocation; cell count: measured here: nuclei count (cytotoxicity indicator), at 2.08 µM; inhibition: at 2 µM, stronger effect = higher value, 0% TNFa-plus-vehicle, 100% no-TNFa wells
[2] = inhibitors of mutant huntingtin aggregation, primary screen, imaging, exon1htt(103Q)mCFP cells, high-content imaging (AID 483;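 active = visual image review flags a hit and inhibition of aggregation exceeds 20%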;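 note: compound exposure lasted 3 days before fixation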;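 for nuclei count: percent of the per-plate median nuclei count of sample wells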); conditions: exon1htt(103Q)mCFP cell line, aggregate imaging, at 2 µM; inhibition of aggregation: stronger effect = higher value; nuclei count: measured here: cell count, toxicity
[3] = inhibitors of E-selectin induction by TNFa, primary screen, imaging, HUVEC, immunofluorescence, MLSMR starter and 10KST1 sets (AID 487;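 active = visually confirmed hit in the image check and inhibition above 20%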;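 for inhibition: signal is fraction of cell area covered by stained E-selectin grains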;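 for nuclei count: 100% = median nuclei count of all wells on the same plate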); conditions: HUVEC TNFalpha-induced E-selectin immunofluorescence imaging, at 2 µM; inhibition: stronger effect = higher value; nuclei count: measured here: cell number, toxicity
[4] = target: Voltage-gated potassium channel subunit beta-2 (Rattus norvegicus) (UniProt P62483); experiment: KvBeta enzyme negative modulators, primary screen, biochemical, NADPH fluorescence (AID 622;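 active = fluorescence slope higher than the sample average by over 3 SD, cut at about -0.22 in these data, passing the limit was not always enough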;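 note: slope of raw intensity against log time taken from 70 to 1610 s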); conditions: recombinant KvBeta, 4-cyanobenzaldehyde reduction, at 10 µM, stronger effect = higher value
Sequence of Voltage-gated potassium channel subunit beta-2 (Rattus norvegicus) (P62483 whole entry, looked up): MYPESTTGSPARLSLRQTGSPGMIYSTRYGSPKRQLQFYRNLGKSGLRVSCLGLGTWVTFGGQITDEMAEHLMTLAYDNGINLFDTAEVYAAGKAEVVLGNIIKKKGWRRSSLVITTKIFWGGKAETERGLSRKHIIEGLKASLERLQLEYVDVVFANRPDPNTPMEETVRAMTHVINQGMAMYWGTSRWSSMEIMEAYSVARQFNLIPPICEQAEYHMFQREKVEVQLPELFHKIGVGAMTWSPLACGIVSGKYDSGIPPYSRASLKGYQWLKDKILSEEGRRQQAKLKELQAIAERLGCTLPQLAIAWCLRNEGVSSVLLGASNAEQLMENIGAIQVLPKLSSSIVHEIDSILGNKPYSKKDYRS

[5] = target: Voltage-gated potassium channel subunit beta-2 (Rattus norvegicus) (UniProt P62483); experiment: KvBeta positive modulators, primary screen, biochemical, NADPH fluorescence (AID 623;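 active = NADPH fluorescence slope more negative than the mean of all samples by about 3 SD, 99.7% confidence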;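 note: fluorescence intensity change per second fitted from 20 to 320 s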); conditions: Recombinant KvBeta, NADPH fluorescence decrease slope, 10 min; at 10 µM; stronger effect = lower value
[6] = target: Alpha-2C adrenergic receptor (Homo sapiens) (UniProt P18825); experiment: modulators of alpha2C/GIRK thallium flux, primary screen, cell-based, HEK293 alpha2C/GIRK1/2 (AID 624;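 active = fluorescence slope after compound addition differing from the mean of all screened samples at 99.7% confidence, in either direction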;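 note: slope of fluorescence ratio to pre-addition baseline per second over 15 to 24 s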); conditions: thallium flux BTC fluorescence, at 10 µM, actives lie on both sides
Sequence of Alpha-2C adrenergic receptor (Homo sapiens) (P18825 whole entry, looked up): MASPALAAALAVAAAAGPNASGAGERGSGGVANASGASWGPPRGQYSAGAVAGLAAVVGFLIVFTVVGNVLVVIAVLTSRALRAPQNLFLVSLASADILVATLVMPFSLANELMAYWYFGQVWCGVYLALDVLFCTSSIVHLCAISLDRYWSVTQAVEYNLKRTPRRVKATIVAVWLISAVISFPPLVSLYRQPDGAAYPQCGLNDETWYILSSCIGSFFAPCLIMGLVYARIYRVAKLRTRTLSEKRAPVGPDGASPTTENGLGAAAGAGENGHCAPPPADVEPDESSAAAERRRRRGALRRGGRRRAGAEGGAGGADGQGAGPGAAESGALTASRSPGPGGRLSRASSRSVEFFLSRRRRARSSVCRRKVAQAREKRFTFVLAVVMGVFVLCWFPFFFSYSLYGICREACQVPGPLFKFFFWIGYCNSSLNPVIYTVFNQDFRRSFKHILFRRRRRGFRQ

[7] = inhibitors of Sendai virus-induced IRF3 signaling, primary screen, TLR/RLR signaling modifier project, cell-based, Sendai virus stimulus, luciferase, 10K MLSCN set (AID 602276); conditions: HEK293 RL24 IRF3 luciferase reporter, at 10 µM, stronger effect = higher value;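 note: firefly luciferase from ISG56 promoter only with Renilla not read in this screen; 0% = Sendai virus plus DMSO and 100% = medium plus DMSO without virus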
[8] = inhibitors of poly I:C-induced TLR3 signaling, primary screen, cell-based, poly I:C stimulus, luciferase, 10K MLSCN set (AID 602277;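 active = inhibition of the reporter signal at or above 50%; inactive = inhibition below 50%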); conditions: HEK293-TLR3 RL24 IRF3 luciferase reporter, at 10 µM, stronger effect = higher value

Row | SMILES | cell count [1] | inhibition [1] | inhibition of aggregation [2] | nuclei count [2] [%] | inhibition [3] | nuclei count [3] [%] | fluorescence slope [4] | NADPH fluorescence slope [5] | slope [6] | inhibition [7] | inhibition [8]
1 | O=C(NC1=NCCS1)c1nc(-c2ccccc2)n(-c2ccccc2)n1 | 495 | 4.7% (inactive) | 1% (inactive) | 109 | -60.7% (inactive) | 113 | -0.405 (inactive) | -4.9e-05 (inactive) | 0.00535 (inactive) | 8.38% (inactive) | 11.1% (inactive)
2 | N#Cc1nc(-c2ccco2)oc1N1CCN(c2cccc(Cl)c2)CC1 | 744 | -7.5% (inactive) | 20.8% (inactive) | 123 | -75.1% (inactive) | 109 | -0.334 (inactive) | 2.4e-05 (inactive) | 0.00657 (inactive) | 8.62% (inactive) | -3.74% (inactive)
3 | Cc1cc(C)n(-c2nc3sc4c(c3c3nnc(SC(C)C)n23)CC(C)(C)OC4)n1 | 352 | 8.5% (inactive) | 2.2% (inactive) | 113 | -22% (inactive) | 117 | -0.455 (inactive) | 1.9e-05 (inactive) | 0.00472 (inactive) | -16.9% (inactive) | -11.9% (inactive)
4 | CCOc1ccc(-c2c(C#N)c(N)nc3c2c(=O)n(C)c(=O)n3C)cc1OC | 702 | -1.1% (inactive) | 7.8% (inactive) | 108 | -7.5% (inactive) | 103 | -0.486 (inactive) | -5.7e-05 (inactive) | 0.00459 (inactive) | 14.3% (inactive) | 16.4% (inactive)
5 | COc1ccc(-n2c(Cc3cccn3C)nnc2SCC(=O)Nc2ccc(Cl)cc2)cc1 | 678 | -5.8% (inactive) | 8.1% (inactive) | 85 | -22.9% (inactive) | 119 | -0.567 (inactive) | -5e-06 (inactive) | 0.0052 (inactive) | 11.4% (inactive) | 23.2% (inactive)
6 | COC(=O)c1ccccc1NC(=O)C1CCN(S(=O)(=O)c2cc(C)ccc2OC)CC1 | 607 | 3.6% (inactive) | -20.2% (inactive) | 111 | -76.8% (inactive) | 123 | -0.454 (inactive) | -2.4e-07 (inactive) | 0.00507 (inactive) | 18.9% (inactive) | 28.7% (inactive)
7 | CC(=O)c1ccccc1NS(=O)(=O)c1c(C)nn(-c2ccccc2)c1C | 580 | -2.4% (inactive) | 2.3% (inactive) | 113 | -74.1% (inactive) | 92.7 | -0.308 (inactive) | -5e-05 (inactive) | 0.00448 (inactive) | -4.38% (inactive) | 98.9% (active)
8 | O=C(O)CC1=C(O)C(=O)N(c2ccccc2)C1c1ccccc1 (stereo not drawn) | 405 | 1.1% (inactive) | 6.7% (inactive) | 111 | -61.5% (inactive) | 117 | -0.391 (inactive) | -4e-05 (inactive) | 0.00537 (inactive) | 4.01% (inactive) | 29.8% (inactive)
9 | COc1ccc2cc(C(=O)NCc3ccco3)c(=Nc3ccc(C(=O)O)cc3)oc2c1 | 507 | -12.8% (inactive) | 19% (inactive) | 96.3 | -56.7% (inactive) | 120 | -0.372 (inactive) | -5.2e-05 (inactive) | 0.00401 (inactive) | 16.4% (inactive) | 3.42% (inactive)
10 | COc1ccc(Cl)c(NCCC(=O)O)c1 | 632 | -4.2% (inactive) | 2.2% (inactive) | 110 | -96.7% (inactive) | 130 | -0.453 (inactive) | -0.000352 (inactive) | 0.00574 (inactive) | -8.17% (inactive) | -4.52% (inactive)
11 | Cc1ccc(C(C(=O)NC(C)(C)C)N(C(=O)c2csnn2)c2cccc(F)c2)o1 (stereo not drawn) | 357 | 4.3% (inactive) | 7.8% (inactive) | 93.7 | -33.5% (inactive) | 81.8 | -0.492 (inactive) | 8.2e-06 (inactive) | 0.00622 (inactive) | 8.19% (inactive) | 20.7% (inactive)
12 | Cn1c(=O)c2c([nH]c(=O)n2C)n(C)c1=O | 364 | 1.7% (inactive) | 2.6% (inactive) | 104 | 16.9% (inactive) | 101 | -0.435 (inactive) | -0.000114 (inactive) | 0.00554 (inactive) | 18% (inactive) | 20.1% (inactive)
13 | COc1ccc(C2C(C(=O)N3CCC(C)CC3)c3ccccc3C(=O)N2C)cc1 (stereo not drawn) | 475 | -3.8% (inactive) | 12.4% (inactive) | 91.5 | -17.4% (inactive) | 101 | -0.54 (inactive) | -1.3e-05 (inactive) | 0.00505 (inactive) | -9.25% (inactive) | 12.2% (inactive)
14 | CC1(C)Cc2cccc(OCC(O)CN3CCN(c4ccccn4)CC3)c2O1 (stereo not drawn) | 518 | -7.3% (inactive) | 3.5% (inactive) | 92.3 | -90.2% (inactive) | 111 | -0.624 (inactive) | -2e-05 (inactive) | 0.00547 (inactive) | -6.85% (inactive) | -0.552% (inactive)
15 | CC(=O)NC(Cc1ccc(C)cc1)C(=O)NC1CCN(C(=O)c2cnccn2)CC1 (stereo not drawn) | 740 | -1% (inactive) | 22.2% (inactive) | 130 | -42% (inactive) | 117 | -0.421 (inactive) | -1.5e-05 (inactive) | 0.00511 (inactive) | 13.8% (inactive) | 9.87% (inactive)
16 | COc1ccc(CC(NC(C)=O)C(=O)N2CCN(C(=O)N(C(C)C)C(C)C)CC2)cc1 (stereo not drawn) | 309 | -4% (inactive) | -9.5% (inactive) | 91.9 | -29.4% (inactive) | 100 | -0.397 (inactive) | -6.6e-05 (inactive) | 0.00701 (inactive) | 4.31% (inactive) | 3.57% (inactive)
17 | CC1(C)CC(=O)C(C=Nc2ccc3c(c2)OCO3)=C(O)C1 | 329 | 1% (inactive) | 12.6% (inactive) | 104 | -252% (inactive) | 86.4 | -0.435 (inactive) | -6.8e-05 (inactive) | 0.00387 (inactive) | -6.77% (inactive) | -5.98% (inactive)
18 | CN1CCN(C(c2cccc(C(F)(F)F)c2)c2nnnn2C(C)(C)C)CC1 (stereo not drawn) | 337 | -6% (inactive) | 32.7% (inactive) | 73.7 | -68.4% (inactive) | 94.8 | -0.591 (inactive) | -2.7e-05 (inactive) | 0.00442 (inactive) | 19.1% (inactive) | 22.7% (inactive)
19 | CSCCC(C(=O)Nc1ccc2c(c1)OCO2)N1C(=O)c2ccccc2C1=O (stereo not drawn) | 632 | 3.8% (inactive) | -16.3% (inactive) | 96.3 | -138% (inactive) | 107 | -0.61 (inactive) | -7.2e-06 (inactive) | 0.006 (inactive) | 9.29% (inactive) | 22% (inactive)
20 | O=C(Nc1cnn(Cc2ccc(Cl)cc2Cl)c1)c1noc2c1CCCC2 | 510 | -7.6% (inactive) | 33.3% (active) | 57.6 | -22.8% (inactive) | 99.5 | -0.569 (inactive) | -2.6e-05 (inactive) | 0.00522 (inactive) | -3.18% (inactive) | -25.5% (inactive)
21 | COc1cccc(C2C3=C(N=C4SCC(=O)N42)c2ccccc2CC3)c1OC (stereo not drawn) | 680 | 1.6% (inactive) | -10.8% (inactive) | 107 | -15.3% (inactive) | 98.5 | -0.442 (inactive) | 4.1e-05 (inactive) | 0.00306 (inactive) | -0.493% (inactive) | 29.3% (inactive)
22 | Cc1cccc(-c2nnc(SCC#N)n2-c2cccc(Cl)c2)c1 | 651 | 10.2% (inactive) | 0.4% (inactive) | 118 | 66.1% (inactive) | 109 | -0.441 (inactive) | -2.1e-05 (inactive) | 0.00584 (inactive) | 10.9% (inactive) | 21.3% (inactive)
23 | Cn1c(=O)c2c(nc(-n3ccnc3)n2C)n(C)c1=O | 311 | -8.5% (inactive) | 14.2% (inactive) | 85.8 | -22.1% (inactive) | 104 | -0.362 (inactive) | 8.4e-06 (inactive) | 0.00573 (inactive) | 15.7% (inactive) | 17.1% (inactive)
24 | CC1CN(c2ccc(Oc3ccccc3)cc2)c2nc3c(c(=O)n(CC(N)=O)c(=O)n3C)n2C1 (stereo not drawn) | 706 | -12.4% (inactive) | 4.2% (inactive) | 106 | -15.8% (inactive) | 93.4 | -0.546 (inactive) | -6.5e-05 (inactive) | 0.00659 (inactive) | 9.73% (inactive) | 22.4% (inactive)
25 | CN1CCN(C2=C(Cl)C(=O)N(c3cccc(Cl)c3)C2=O)CC1 | 396 | 5.9% (inactive) | 8.6% (inactive) | 91.3 | -1.1% (inactive) | 97.4 | -0.355 (inactive) | -3.9e-05 (inactive) | 0.00541 (inactive) | 5.11% (inactive) | 13.1% (inactive)
26 | CCOc1ccc2nc(NC(=O)CSc3nc4ccccc4c(=O)n3Cc3ccco3)sc2c1 | 654 | -6.1% (inactive) | -5.6% (inactive) | 115 | -65.7% (inactive) | 132 | -0.413 (inactive) | 9.6e-06 (inactive) | 0.00934 (active) | 15.6% (inactive) | 10% (inactive)
27 | CCCOC(=O)c1[nH]c2c(c1C)C(=O)CC(c1ccc(OC)c(OC)c1)C2 (stereo not drawn) | 235 | -2.8% (inactive) | 2.4% (inactive) | 101 | 17.6% (inactive) | 47.3 | -0.408 (inactive) | 8.6e-06 (inactive) | 0.00378 (inactive) | -11.5% (inactive) | -41.9% (inactive)
28 | CCCCOc1ccc(C(=O)N2CCC(C)CC2)cc1 | 323 | 7.9% (inactive) | -8.4% (inactive) | 99.9 | -13.8% (inactive) | 87 | -0.434 (inactive) | -5.1e-05 (inactive) | 0.00442 (inactive) | -4.61% (inactive) | -21% (inactive)

— PubChem BioAssay
